A selection: hits, their analogues and other compounds. The true share with any hit is near 19%.
DT40 TDP1 CPT: DT40-hTDP1 cell growth loss with CPT | actives 12% (n = 420,000) | chicken DT40 Tdp1-/-;hTDP1 cells + 20 nM CPT, ATP luminescence, 48 h | AID 686979 | Potency, µM (doses to about 46.2 µM), inactives show at the highest dose activity change, negative = growth inhibition, hits mostly inhibitors; further: potency means the concentration at half of the fitted maximal effect; nearly all actives have a fitted effect of over 55% in size
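Chicken DT40 Tdp1-/- cells complemented with human TDP1, 400 cells/well, exposed to compounds plus 20 nM camptothecin for at least 48 h at 37 C; viability read as ATP content by CellTiter-Glo luminescence.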
uPA surface inh: blocks generation of uPA at the cell surface; actives 0.31% (n = 330,000); cell surface uPA generation assay, qHTS; Potency, µM (titrated, usually from 38.3 µM), for inactives: top-dose activity change, negative = inhibition, usual class: inhibitors; active means well fitted inhibition curve with a large enough effect; inconclusive means small, poorly fitted or top-dose-only effect; inactive means no such curve, though single readings can be large or run the other way; tested in mouse RAW 264.7 cells; further: potency means the concentration at half of the fitted maximal effect; nearly all actives have a fitted effect of over 55% in size
IL1B secr inh: inflammasome signaling inhibition, IL-1 beta readout; actives 4.7% (n = 360,000); activity change, % at 57.5 µM; THP-1 LPS/ATP IL-1B secretion, AlphaLISA, 16 h; active compounds read low; in the data active means activity change below about -50%; inconclusive means mostly about -30% to -49%
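THP-1 cells pretreated 1 hr with compounds (up to 57.5 uM final), then stimulated with LPS (250 ng/mL final) plus ATP (1.25 mM final); secreted IL-1B measured by AlphaLISA after 16 hr, decreased signal indicating inhibition.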
TDP1 cell noCPT: qHTS for Inhibitors of human tyrosyl-DNA phosphodiesterase 1 (TDP1): qHTS in cells in absence of CPT; actives 15% (n = 420,000); Potency, µM (doses to about 46.2 µM), inactives show at the top dose activity change, negative = growth inhibition, actives largely listed as inhibitors; AID 686978, 2013; DT40 Tdp1-/- hTDP1 cells, no CPT, ATP luminescence, 48 h; further: potency means the concentration at half of the fitted maximal effect; nearly all actives have a fitted effect of over 55% in size
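Compound effects on proliferation are scored in DT40 Tdp1-/-;hTDP1 cells in the absence of CPT. ATP levels (CellTiter-Glo luminescence) are recorded after a ≥48 hr, 37 °C incubation.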
HT1080 IDH1KD tx: HT-1080 IDH1 knockdown cell toxicity (counter line) | HT-1080 IDH1 knockdown viability, ATP luminescence, 48 h | Potency, µM (top dose mostly 46.1 µM), without a hit: at the highest dose activity, negative = toxicity, most hits filed as cytotoxic | actives 2% (n = 360,000) | AID 686971;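 further: potency means the concentration at half of the fitted maximal effect; 0% = DMSO wells and -100% = cell-free medium wells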
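% activity derives from luminescence (CellTiter-Glo), normalised to DMSO and no-cell wells. HT-1080-IDH1KD cells, 750/well, had 48 h compound exposure at 37 °C.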
HT1080-NT tox: kills 2HG-producing HT-1080-NT fibrosarcoma cells; AID 686970; HT-1080-NT fibrosarcoma viability, CellTiter-Glo ATP luminescence, 48 h; Potency, µM (highest dose often 46.1 µM), without a hit: at the top dose activity, negative = less viability, most hits filed as cytotoxic; actives 1.6% (n = 360,000);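 further: NT is the 2HG producing partner of a matched IDH1 knockdown line; potency means the concentration at half of the fitted maximal effect; 0% = DMSO-treated cells and -100% = media-only wells without cells; nearly all actives have a fitted effect of over 55% in size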
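Compounds were tested in concentration-response format on HT-1080-NT cells for 48 hours at 37 degrees C. Cell viability came from CellTiter-Glo luminescence; curves were classified by r2, response magnitude and activity.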
An asterisk follows results filed as active; ? = inconclusive; / = no result given; [ ] = dose if it differs, or a comment. Unless noted, the call rests on the fitted dose curve; in most records, active means well fitted curve in the direction sought with a large enough effect; inconclusive means small, poorly fitted or top-dose-only effect, or another doubt; inactive means no such curve, though single readings can be large; an effect the other way counts as inactive or inconclusive. Unless noted, on the % scale 0 is the no-effect control and ±100 the full control effect.

SMILES	DT40 TDP1 CPT	uPA surface inh	IL1B secr inh	TDP1 cell noCPT	HT1080 IDH1KD tx	HT1080-NT tox
CCCS(=O)(=O)NC(=O)C1(C)CCN(C(=O)c2snnc2C)C1 (stereo not drawn)	-1%	/	15	-1%	9%	22%
COc1cc(C(=O)NC(=S)NNC(=O)[C@H]2C[C@@H]2c2ccccc2)cc(OC)c1OC	-10%	6%	62	-15%	-16%	-14%
Cc1cc(Cl)cc(C)c1OCCNCc1ccccc1	?	2%	-96*	21µM*	?	18µM*
CCc1ccc(-c2cc3c(=O)n(CC(=O)NCCCN4CCC(Cc5ccccc5)CC4)nc(C)n3n2)cc1	?	-17%	-9	?	-1%	2%
COc1ccc(NC(=O)CN2CCN(Cc3ccccc3)S2(=O)=O)c(OC)c1	-1%	/	/	-24%	/	/
CCCN(C(=O)Nc1cn(CC(C)C)c(=O)c2ccccc12)c1ccc(F)cc1	7.3µM*	/	/	18µM*	/	/
Cc1ccc(-n2c(-c3ccccc3)c[n+]3c2CCC3)cc1	1µM*	-16%	-73*	0.65µM*	5.8µM*	?
O=c1[nH]c(NCc2ccco2)nnc1Cc1ccccc1Cl	6.5µM*	-9%	-17	4.1µM*	?	?
CCCC(=O)NC(c1cccs1)c1cc(Cl)c2cccnc2c1O (stereo not drawn)	5.2µM*	-15%	89	2.9µM*	?	-28%
CCOC(=O)C1(Cc2cccc(Cl)c2)CCCN(C(=O)c2ccnn2C)C1 (stereo not drawn)	15µM*	-4%	5	?	-1%	1%
COc1ccc(Nc2c3c(nc4ccc(NC(=O)/C=C/c5cccc(OC)c5OC)cc24)CCCC3)cc1OC	2.3µM*	/	/	4.6µM*	/	/
O=C(c1cccc(Cl)c1)N1CCN(c2ncnc3c2cnn3-c2ccccc2)CC1	20%	0%	18	-4%	-1%	13%
O=C(c1ccc(F)cc1)N1CCC(c2nc3ccccc3s2)CC1	-30%	/	/	?	/	/
O=C(c1ccccc1)C1C(c2ccccc2)C1[N+](=O)[O-] (stereo not drawn)	1%	-1%	-56*	-17%	6%	13%
C=CCn1c(N)c(C(=O)OC(C)(C)C)c2nc3ccccc3nc21	21µM*	-4%	?	12µM*	-3%	3%
CCC(C)NC(=O)CSc1nc2cc3c(cc2c(=O)n1CCCC(=O)NCCc1ccc(OC)c(OC)c1)OCO3 (stereo not drawn)	4%	/	/	8%	/	/
C/C(=N\NC(=O)C1COc2ccccc2O1)c1cc2ccccc2o1 (stereo not drawn)	-5%	0%	0	-23%	13%	7%
CCc1ccccc1Nc1nn2c(=O)c3ccc(C(=O)NCCc4ccccc4)cc3nc2s1	10µM*	/	/	23µM*	/	/
Cc1ccc(-n2nc(C)c3c(C)cc(=O)n(CC(=O)NC(C)c4ccccc4)c32)cc1 (stereo not drawn)	-14%	/	/	-11%	/	/
COC(=O)c1oc2ccc(Br)cc2c1NC(=O)CN1CCN(C)CC1	-21%	11%	-53*	?	-3%	0%
Cc1ccc2nc(SCC(=O)Nc3cc([N+](=O)[O-])ccc3F)[nH]c2c1	18µM*	0%	91	?	-8%	-8%
NNC(=O)c1c[nH]c2ccc(OCc3ccccc3)cc12	22%	4%	92	-26%	-4%	-21%
Cc1ccc(S(=O)(=O)N2CCOCC2)cc1NC(=O)COC(=O)CCC(=O)c1ccc(F)cc1	10%	6%	4	5%	0%	4%
O=C(c1ccccc1-c1ncc[nH]1)N1CCc2c([nH]c3ccccc23)C1c1ccccn1 (stereo not drawn)	?	3%	7	?	-4%	-9%
CCN1/C(=C/C(=O)c2ccco2)Sc2ccccc21	-19%	-10%	-14	-5%	0%	-13%
SMILES	DT40 TDP1 CPT	uPA surface inh	IL1B secr inh	TDP1 cell noCPT	HT1080 IDH1KD tx	HT1080-NT tox
Clc1ccc2ccc3cccnc3c2n1	?	4%	-6	?	3%	-1%
COc1cccc(-c2cc(C(=O)Nc3cc(Cl)ccc3O)on2)c1	-22%	/	/	-26%	/	/
CCOC(=O)c1c(NC(=O)COc2ccc(C)cc2C(C)(C)C)sc2c1CCC(C)C2 (stereo not drawn)	5%	/	/	-22%	/	/
O=C(CN(c1cccc([N+](=O)[O-])c1)S(=O)(=O)c1ccccc1)N1CCCCC1	0%	-5%	-13	10%	2%	3%
O=C(Nc1ccc(F)c(Cl)c1)c1csc(COCCO)n1	-26%	/	27	-24%	-12%	-6%
CC1(Cc2ccc(OC(F)(F)F)cc2)C(=O)Nc2ccc(S(=O)(=O)NC3CCCCC3)cc21 (stereo not drawn)	?	/	-72*	?	12µM*	13µM*
CC(C)N1CCC1(C)C(=O)Nc1ccc(-n2cccc2)cc1 (stereo not drawn)	15µM*	/	-19	?	4%	4%
O=C(CN1CCN(c2ccccc2O)CC1)Nc1ccnn1C1CCCC1	21µM*	?	-7	21µM*	-13%	-2%
CC(C)NC(=O)c1ccc2c(c1)N(CC(=O)N1CCCC1)C(=O)C(C)(C)O2	16%	3%	44	3%	0%	-11%
COc1ccc(C2=NN(CC(=O)NCCc3ccccc3)C(=O)CC2)cc1	-1%	/	/	-15%	/	/
CSCCC(NC(=O)COc1ccccc1)C(=O)OC(C)C(=O)Nc1ccccc1C (stereo not drawn)	-25%	-6%	-10	1%	2%	-1%
COc1ccc(C(CNC(=O)Cc2ccccc2)N2CCCCC2)cc1 (stereo not drawn)	?	/	-6	?	7%	6%

Screens (PubChem)
